Source: PubChem BioAssay (NCI)
About 83,000 compounds went through this panel and 20% of them were active in at least one assay; those are over-represented in the sample as a whole.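 Compound tested at a single concentration for 48 hours in 96-well plates; a percent growth value below 10 was scored as active.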 Activity calls are given as the source filed them.

System: SF-295 CNS
Assay: NCI-60 one-dose screen, 48 h (100 = growth as untreated, 0 = no growth, -100 = all killed)
Conditions: 10 µM unless noted

Row | SMILES | growth
1 | COc1cc2nc(Cl)nc(Nc3cccc(C4=Nc5c(N)nc(N)nc5NC(c5ccccc5)C4)c3)c2cc1OC (centres undefined) | 75.8% (inactive)
2 | C#C[C@]1(O)CC[C@H]2[C@@H]3CC=C4c5sc(-c6ccc7c(c6)OCO7)nc5CC[C@]4(C)[C@H]3CC[C@@]21C | -47.7% (active)
3 | CCO/C=N/C1=C(C#N)C(c2ccc(F)cc2)c2sc3c(C)cccc3c2O1 (centres undefined) | -6.89% (active)
4 | COc1ccc(/C=C(\C#N)C(=O)N2c3ccccc3Sc3ccc(SC)cc32)cc1F | 104% (inactive)
5 | NC(N)=Nc1ccc(Oc2cccc(Nc3ccc(Cl)c(C(F)(F)F)c3)c2)cc1 | 4.34% (active)
6 | COc1ccccc1-n1cc(C#N)c(N)c1C(=O)c1ccc(Br)cc1 | 45.5% (inactive)
7 | Cc1cccc(/C=C/C(=O)Nc2ncc(Cc3cccc(C)c3)s2)c1 | -1.79% (active)
8 | C=C(C=O)[C@@H]1CC[C@]2(C)[C@H](CC=C3[C@H]4[C@@H](C)[C@H](C)CC[C@]4(C(=O)OC)CC[C@]32C)[C@@]1(C)CCC#N | 7.53% (active)
9 | NC(N)=Nc1ccc(Oc2cccc(Nc3ccc(Br)c(C(F)(F)F)c3)c2)cc1 | -65.3% (active)
10 | Nc1nc(N)c2c(n1)NC(c1ccc(C(F)(F)F)cc1)CC(c1ccc(Nc3nc(NCCO)nc(N4CCOCC4)n3)cc1)=N2 (centres undefined) | 73.2% (inactive)
11 | COc1ccccc1-n1cc(C#N)c(N)c1C(=O)c1ccc(C)cc1 | 74.1% (inactive)
12 | O=C(CCn1c[n+](CC(=O)c2ccc(F)cc2)c2ccccc21)Nc1cccc2cccnc12 | 99.2% (inactive)
13 | C#CCn1cccc1CNc1ccc(OC)cc1 | -92% (active)
14 | NC(N)=Nc1ccc(Oc2cccc(Oc3ccc(Cl)c(C(F)(F)F)c3)c2)cn1 | -93.5% (active)
15 | CCn1c2ccccc2c2cc(-n3nncc3-c3ccccc3)ccc21 | 15.7% (inactive)
16 | COc1ccc(COc2ccc(/C=C3\C(=O)Nc4ccccc43)cc2OC)cc1 | 103% (inactive)
17 | O=C(CCn1cc[n+](CC(=O)c2ccc(-c3ccccc3)cc2)c1)Nc1cccc2cccnc12 | 100% (inactive)

Row | SMILES | growth
18 | C[C@@H]1C[C@H]2C(=O)O[C@@H](C)C(NC(=O)[C@H](Cc3cc(F)cc(F)c3)NC(=O)Nc3ccc(C4CC4)cc3F)C(=O)N3CCC[C@H]3C(=O)N3CCCC[C@H]3C(=O)N[C@@H](CO)C(=O)N2C1 (some centres undefined) | 11.4% (inactive)
19 | CCOC(=O)c1c(Nc2ccccc2)nn2c(-c3ccccc3)ccnc12 | 92.9% (inactive)
20 | C#C[C@]1(O)CC[C@H]2[C@@H]3CC=C4c5sc(-c6cccc(O)c6)nc5CC[C@]4(C)[C@H]3CC[C@@]21C | -64.7% (active)
21 | C#C[C@]1(O)CC[C@H]2[C@@H]3CC=C4c5sc(-c6ccc(C)cc6)nc5CC[C@]4(C)[C@H]3CC[C@@]21C | -66.5% (active)
22 | NS(=O)(=O)c1ccc(-n2cc(-c3cccc(NC(=O)c4ccc(N5CCOCC5)c(C(F)(F)F)c4)c3)nn2)cc1 | 32.6% (inactive)
23 | CCO/C=N/C1=C(C#N)C(c2ccc(OC)cc2)c2sc3c(CC)cccc3c2O1 (centres undefined) | 3.52% (active)
24 | O=C(CN1CCN(c2cc(=O)[nH]c3ccc(F)cc23)CC1)Nc1ccc(Cl)cc1 | 67.2% (inactive)
25 | COc1cc2nc(Cl)nc(Nc3cccc(C4=Nc5c(N)nc(N)nc5NC(c5ccc6c(c5)OCO6)C4)c3)c2cc1OC (centres undefined) | 37.7% (inactive)
26 | CC1(C)NCCC[C@]2(C)[C@H]3C/C(=N\O)C4[C@@H]5C[C@@](C)(CO)CC[C@]5(C)CC[C@@]4(C)[C@]3(C)CC[C@@H]12 (some centres undefined) | 100% (inactive)
27 | C#Cc1nc(/C=C/C(=O)c2nccn2C)cs1 | -87.8% (active)
28 | COc1cc2nc(Cl)nc(Nc3cccc(C4=Nc5c(N)nc(N)nc5NC(c5ccc(Cl)cc5)C4)c3)c2cc1OC (centres undefined) | -23.9% (active)
29 | CC(C)(C)c1ccc(C(=O)Nc2sc3c(c2C(N)=O)CCC(O)C3)cc1 (centres undefined) | -1.38% (active)
30 | COc1ccc(-c2nc3cccc(O)c3c(=O)n2Cc2ccccc2)cc1COc1ccc(NC(C)=O)cc1 | 23.8% [3 µM] (inactive)
31 | N#Cc1cn(Cc2ccc(Cl)cc2Cl)c(C(=O)c2ccc(Br)cc2)c1N | 83.7% (inactive)
32 | O=C(CCn1c[n+](CC(=O)c2ccc(-c3ccccc3)cc2)c2ccccc21)Nc1cccc2cccnc12 | 89.6% (inactive)
33 | Cc1ccc(-c2nnc(SCc3ccc(O)c4ncccc34)o2)cc1 | 5.77% (active)
34 | Cc1ccc(S(=O)(=O)N(CC[C@@H]2C[C@H]2c2cc3ccccc3o2)S(=O)(=O)c2ccc(C)cc2)cc1 | 101% (inactive)
